# MEKK2wt PB1 HTS: raises or lowers MEK5 binding to wildtype human MEKK2 PB1 domain; 290,000 compounds, 1.1% hits; Q9Y2U5; binding response (% of control), % at 10 µM; bead flow cytometry, Alexa488-MEK5 binding to MEKK2 WT; actives lie on both sides; in the data active = binding response below about 67% or above about 130%
# ABCB6 inh 2: human ABCB6 transporter inhibition | Q9NP58 | AID 602162 | K562-ABCB6 porphyrin accumulation, flow cytometry, 1 h; hits give low values | 360,000 compounds, 0.19% hits | fluorescence ratio to DMSO, % at 10 µM;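 active = fluorescence ratio to DMSO below 75%, the collection mean minus 3 SD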;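 note: signal is porphyrin accumulated inside mitochondria; lower ratio means ABCB6 inhibition with less porphyrin fluorescence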
# CRFR2-BP antag: antagonists of CRF-binding protein/CRF-R2 receptor complex. HEK293 CRF-R2/CRF-BP, CRF-induced calcium fluorescence. inhibition, % at 11.8 µM. 350,000 compounds, 0.59% hits;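 active = inhibition of the ligand-induced calcium signal above about 50% at the single tested concentration, limit read from the data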
# CRFR2-BP ag: CRF-BP/CRF-R2 complex agonism; HEK293 CRF-R2/CRF-BP, calcium dye fluorescence (FLIPR); percent of saturating CRF peptide response; activation, % at 13.2 µM; 350,000 compounds, 0.46% hits; AID 588473;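 active = activation of at least 50%, plus an integration ratio under a set limit after plate pattern correction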
# MEKK2 mut-MEK5: signal of MEK5 binding to mutant human MEKK2 PB1 domain. AID 1530. bead flow cytometry, Alexa488-MEK5 binding to MEKK2 mutant. 290,000 compounds, 0.35% hits. percent response, % at 10 µM; in the data active = percent response above about 24%, passing the limit was not always enough
# MEKK3 PB1 HTS: MEKK3-MEK5 PB1 interaction, increase or decrease; Q99759; bead-based flow cytometry, Alexa488-MEK5 binding to MEKK3; actives lie on both sides; 0 = blocked by unlabeled MEK5, 100 = vehicle; binding response (% of control), % at 10 µM; 290,000 compounds, 1.4% hits; AID 1529;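 active = binding response more than 3 SD above or below the average of its plate-row segment, actives on both sides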;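 note: Alexa488 bead fluorescence after subtracting the streptavidin-only scavenger bead signal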
# Target sequence (Q99759 whole entry, looked up): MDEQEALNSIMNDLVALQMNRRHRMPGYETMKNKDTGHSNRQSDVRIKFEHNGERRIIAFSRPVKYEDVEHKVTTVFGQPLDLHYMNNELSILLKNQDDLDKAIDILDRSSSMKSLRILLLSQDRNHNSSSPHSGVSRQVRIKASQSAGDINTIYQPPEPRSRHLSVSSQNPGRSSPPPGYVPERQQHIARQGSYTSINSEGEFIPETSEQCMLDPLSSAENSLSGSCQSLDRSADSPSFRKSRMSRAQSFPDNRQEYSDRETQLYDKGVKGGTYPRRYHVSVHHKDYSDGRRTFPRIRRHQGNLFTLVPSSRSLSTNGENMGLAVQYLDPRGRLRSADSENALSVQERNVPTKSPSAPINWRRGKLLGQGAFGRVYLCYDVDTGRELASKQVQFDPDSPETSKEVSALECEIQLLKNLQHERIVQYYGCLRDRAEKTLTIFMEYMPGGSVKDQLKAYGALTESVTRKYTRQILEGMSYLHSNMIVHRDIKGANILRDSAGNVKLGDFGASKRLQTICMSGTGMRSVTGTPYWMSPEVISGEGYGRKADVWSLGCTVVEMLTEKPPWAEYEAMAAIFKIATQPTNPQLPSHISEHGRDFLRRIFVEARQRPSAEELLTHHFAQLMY
# Hits are given with their value; – = inactive; · = no result shown; [ ] = another dose, or the depositor's remark. Shown are actives, neighbours in structure and some others; about 2.9% of the full set was active somewhere.
SMILES,MEKK2wt PB1 HTS,ABCB6 inh 2,CRFR2-BP antag,CRFR2-BP ag,MEKK2 mut-MEK5,MEKK3 PB1 HTS
S=C(Nc1ccccc1)Nc1ccc(Cl)cc1Cl,–,–,–,–,–,–
COc1ccccc1NC(=O)c1sc2nc(Cc3ccccc3)cc(C(F)(F)F)c2c1N,–,–,–,58,–,–
Oc1cccc(C(O)CNCc2ccc(-c3ccccc3)cc2)c1 (stereo not drawn),–,–,–,–,–,–
Cc1ccc(N(CC(=O)NCc2ccccc2)C(=O)c2csnn2)cc1,–,–,–,–,–,–
Cc1ccc(NC(=S)NCc2ccccn2)cc1,–,–,74,–,–,–
CC(=O)NC(Cc1ccc(C(C)C)cc1)C(=O)NC1CCN(C(=O)c2cccc(C)c2)CC1 (stereo not drawn),–,–,53,–,–,–
O=C(CN1c2cccc3cccc(c23)S1(=O)=O)NC1CCCCC1,·,–,69.9,–,·,·
O=C(O)C1=C[C@@H](c2ccc(Br)cc2)C[C@@H](OCc2ccc(CO)cc2)O1,–,–,76,–,–,–
O=C(O)c1ccc(S(=O)(=O)c2ccc3c(c2)C(=O)N(c2ccc(Br)cc2)C3=O)cc1,–,–,–,–,–,–
O=C(CN1CCN(S(=O)(=O)c2cccs2)CC1)N1CCCCC1,·,–,–,–,·,·
CC1C(=O)C(C)C(c2cc(Br)ccc2O)NC1c1cc(Br)ccc1O (stereo not drawn),·,–,58,–,·,·
O=C(NNC(=O)c1ccccc1C(=O)O)c1ccc(O)cc1,–,–,58,–,–,–
Cc1cccc(-n2c(N)c(-c3nc4ccccc4n3C)c3nc4ccccc4nc32)c1,–,–,–,–,–,–
COc1ccc(NC(=O)NC(C)c2ccc3c(c2)OCO3)c(OC)c1 (stereo not drawn),–,–,63,–,–,–
C/C(=N\Nc1ccc([N+](=O)[O-])cc1)c1cc2ccccc2o1,–,–,–,53,–,–
Cc1ccc(S(=O)(=O)n2nc(OC(=O)c3ccco3)cc2N)cc1,–,–,60,–,–,–
CCN(CC(=O)Nc1ccc(NC(C)=O)cc1)C(=O)c1ccc(=O)n(C)n1,·,–,98,–,·,·
CN1CCN(CC(=O)Nc2cc(N(C)C)nc3ccccc23)CC1,–,–,58,–,–,–
Cc1cc(C(=O)COc2cccc3cccnc23)c(C)n1C,–,–,–,190,–,–
O=C(COc1ccccc1[N+](=O)[O-])N1CCN(S(=O)(=O)c2ccccc2)CC1,–,–,–,–,–,–
COc1cc(/C=C2\SC(=O)N(Cc3ccc(Cl)cc3)C2=O)cc([N+](=O)[O-])c1O,–,–,55,–,–,–
Cc1c(/C=N/NC(=O)c2cccnc2)c2ccccc2n1Cc1ccccc1,62.0[inhibitor],–,–,–,110.0,–
CCOC(=O)c1cc(C)sc1NC(=O)CCC(=O)O,–,–,59,–,–,–
COc1ccc(-n2c(SCC(=O)Nc3cc(C)on3)nc3ccccc3c2=O)cc1Cl,·,–,–,–,83,–
O=C(O)c1ccc(NS(=O)(=O)Cc2ccc(Cl)c(Cl)c2)cc1,·,–,–,–,·,·
SMILES,MEKK2wt PB1 HTS,ABCB6 inh 2,CRFR2-BP antag,CRFR2-BP ag,MEKK2 mut-MEK5,MEKK3 PB1 HTS
CC(C)OCc1c(C(=O)OC/C(O)=C(\C#N)c2nc3ccccc3[nH]2)oc2ccccc12,–,–,62,–,–,–
O=C1CCC/C(=N/NC(=O)c2sc3ccccc3c2Cl)C1,–,–,–,53,–,–
CC(C)(CSc1ncccn1)NS(=O)(=O)c1ccccc1,–,–,66,–,–,–
COc1ccc(OCCn2c(C)nc3ccccc32)cc1,·,–,–,–,·,·
N#CNC(=Nc1cccc(F)c1)SCc1ccccc1F,–,–,85,–,–,–
COc1ccccc1-n1cc([C@@H]2C[C@H]3CN(c4ccccc4)C(=O)[C@]34CCCN24)cn1,–,–,–,–,138.0,–
COc1ccc(NC2CCCN(C(=O)c3cn(C)c4ccccc34)C2)cc1 (stereo not drawn),–,–,–,–,–,–
Nc1c(C(=O)Nc2nccs2)sc2nc(-c3cccs3)cc(C(F)(F)F)c12,·,–,–,68,·,·
CC(C)CC(=NNC(=O)c1ccncc1)c1cc(Cl)ccc1O,·,–,–,150,·,·
Cc1cc(C)c(NC(=O)CNC(=O)CSc2nnc(N)s2)c(C)c1,·,–,–,–,·,·
CCCN1C(=O)/C(=C/c2ccc(N3CCOCC3)cc2)NC1=S,–,–,–,171.1,–,–
O=c1oc(=S)oc2c1[C@H](c1ccc(Cl)cc1)O[C@H](C1CC1)C2,·,–,·,·,·,·
Nc1cc(OC(=O)c2ccco2)nn1S(=O)(=O)c1ccc(F)cc1,–,–,58,–,–,–
O=C(CN1C(=O)/C(=C\C=C\c2ccccc2)SC1=S)Nc1ccc(F)cc1,–,–,–,–,–,–
C=C(C)COc1cc2oc(=O)c(CC(=O)N3C[C@H]4C[C@@H](C3)c3cccc(=O)n3C4)c(C)c2cc1Cl,–,–,–,–,–,–
S=c1[nH]nc(-c2ccc(Cl)cc2Cl)n1-c1ccc2c(c1)OCCO2,–,–,–,–,–,–
CCOCc1nnc(NC(=O)CS(=O)(=O)c2ccc(C)cc2)s1,–,–,–,–,–,80[inhibitor]
Cn1c(=O)[nH]c(=O)c2c1nc(N1CCCCC1)n2CC(O)COc1ccc([N+](=O)[O-])cc1 (stereo not drawn),–,–,–,–,–,–
CCOC(=O)c1cc(CC)sc1NC(=O)COC(=O)C1CCC1,–,–,–,–,–,–
COc1cc(Cl)ccc1OCc1cc(C(=O)NCc2cc(C(C)C)no2)no1,–,–,–,–,–,–
CC1CCCC(C)N1C(=O)c1ccc2c(c1)S(=O)(=O)c1ccccc1C2=O (stereo not drawn),-12[inhibitor],–,–,–,–,0.0[inhibitor]
CC1=CC2=NC(=O)/C(=C/c3coc4ccc(Cl)cc4c3=O)C(=N)N2O1,–,–,–,105.7,–,–
COc1ccc(C(=O)c2sc3nc(-c4ccccc4)ccc3c2N)cc1OC,–,–,–,52.0,–,–
O=C(NCc1ccncc1)c1ccc(Cn2cc(C(F)(F)F)ccc2=O)cc1,–,–,–,–,–,–
CCn1cc(C(=O)NCCCOC(C)C)c(=O)c2cc(S(=O)(=O)N3CCC(C)CC3)ccc21,–,–,–,–,–,–
CC(=O)c1ccc(N2CCN(S(=O)(=O)c3cc4c(cc3C)NC(=O)CO4)CC2)cc1,0.0[inhibitor],–,–,–,–,1.0[inhibitor]
Cc1ccc(C(=O)c2oc3ccc(Cl)cc3c2NC(=O)CN2CCN(C)CC2)cc1,160.0,–,–,–,–,–
O=C(Nc1ccccc1C(=O)O)c1cccc(NC(=O)c2ccccc2Br)c1,–,–,–,–,–,–
